Compound activity from PubChem BioAssay.
VACV Venus inh = vaccinia inhibition (Venus reporter); Potency, µM (series often up to 36.5 µM), inactives show at the highest dose activity change, negative = inhibition, most hits filed as inhibitors; AID 720580; 0.46% of 330,000 active; Vaccinia virus Venus reporter expression, fluorescence; calls by dose curve; tested in A549 cells; note: potency is the fitted concentration of half-maximal effect; nearly all actives have a fitted effect of over 30% in size
VACV mCherry inh = vaccinia inhibition (mCherry reporter); Vaccinia virus mCherry reporter infection, fluorescence; Potency, µM (highest dose often 36.5 µM), for inactives: at the top dose activity change, negative = inhibition, actives largely listed as inhibitors; 0.63% of 310,000 active; AID 720579; calls by dose curve; tested in A549 cells; note: potency is the fitted concentration of half-maximal effect; nearly all actives have a fitted effect of over 35% in size
HCV inhibitor = blocks hepatitis C virus | Huh7.5.1 HCVcc-Cre infection, luciferase reporter, 44 h | AID 651820 | Potency, µM (titrated, usually from 41.8 µM), for the others: at the top dose activity change, negative = inhibition, most hits filed as inhibitors | 3.4% of 340,000 active; active = well fitted inhibition curve with a large enough effect; inconclusive = small, poorly fitted or top-dose-only effect, or another doubt; inactive = no such curve, though single readings can be large or run the other way; note: potency is the fitted concentration of half-maximal effect
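Infectious HCVcc-Cre (~0.5 moi) was added to cells just after compound, with cells seeded 4 h earlier at 1,000 per well. Luciferase activity after 44 h culture reported infection; substrate was incubated 15 min at room temperature before reading.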
Marburg entry inh = Marburg virus entry inhibition; Marburg virus pseudotyped entry inhibition, cell reporter; Potency, µM (titrated, usually from 37.8 µM), for inactives: top-dose activity change, negative = inhibition, actives largely listed as inhibitors; 1.8% of 300,000 active; calls by dose curve; tested in HEK293 cells; note: potency is the fitted concentration of half-maximal effect
HCMV inh = blocks human cytomegalovirus replication; HFF cells, HCMV-luciferase reporter, 72 h; stronger effect = lower value; activity change, negative = inhibition, % at 57.5 µM; 4.5% of 410,000 active; AID 1259415; in the data active = activity change below about -60%; inconclusive = no clear call, values can overlap the other calls; inactive = above about -39%
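HFF cells seeded 16 h at 37C, treated with compounds, infected with luciferase-reporter HCMV at MOI 1 PFU/cell; luciferase read at 72 h post infection, normalized to buffer-only and Salinomycin controls.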
LASV entry inh = blocks Lassa virus binding to or entry into cells; Lassa virus pseudotype entry inhibition, cell reporter; Potency, µM (highest dose often 37.9 µM), for the others: at the highest dose activity change, negative = inhibition, actives largely listed as inhibitors; 1.2% of 300,000 active; calls by dose curve; tested in HEK293 cells; note: potency is the fitted concentration of half-maximal effect; nearly all actives have a fitted effect of over 50% in size
* marks the source's active call; other numbers are inactive results; i = inactive; ? = inconclusive; . = no result given; ! = not active in a repeat; [ ] = another dose, or the depositor's remark. Sampled rows, rich in hits. Any-hit rate of the full collection: about 7.8%. % is set by controls: 0 for no effect and ±100 for the full control effect.

SMILES | VACV Venus inh | VACV mCherry inh | HCV inhibitor | Marburg entry inh | HCMV inh | LASV entry inh
CC1COc2ccccc2N1C(=O)c1ccc(Cl)cc1 (stereo not drawn) | -12.6% | -12.1% | 0.6% | 3.2% | ? | -0.5%
Cc1cc(C(=O)OCC(=O)NC(=O)C2CCCCC2)ccc1[N+](=O)[O-] | -16.0% | -4.6% | . | . | . | .
O=C(Nc1ccc(Cl)cc1C(=O)Nc1ccncc1)c1ccco1 | . | . | 11.2µM* | ? | 23.4 | -13.3%
O=C1CC(c2ccc(F)c(Br)c2)C2=C(CCCC2=O)N1 (stereo not drawn) | -23.3% | -19.9% | -7.6% | -2.3% | -102.0* | 21.9%
COc1cc(Nc2nc3ccccc3nc2NS(=O)(=O)c2ccc([N+](=O)[O-])cc2)cc(OC)c1OC | -20.4% | ? | 22.4µM* | 19.4%[46.1 µM] | -73.5* | ?
O=C(N/N=C/c1ccccn1)c1ccc(Cl)cc1 | -21.2% | 3.16µM* | 6.6% | ? | -97.5* | ?
CN(C)CCOc1ccc2c(c1)C(=O)C(=Cc1ncc([N+](=O)[O-])n1C)C2 | ? | ? | . | . | -98.5* | .
c1ccc(-c2ccc(CNC3CC3)cc2)cc1 | -11.6% | -17.1% | 1.7% | 13.1%[46.1 µM] | -80.2* | ?
C[C@@H]1CCCN1[C@@H]1C[S+](=O)([O-])N[C@@H]1COCc1ccccc1 | . | . | . | . | . | 6.6%[46.1 µM]
CC(=NNc1cc(C)c2ccccc2n1)c1ccccn1 | . | . | . | . | -97.8* | .
COC(=O)CC1OC1[C@H](C)[C@@H](OC)C(C)C (stereo partly drawn) | . | . | . | -14.5%[14.2 µM] | . | ?
Cc1ccc(C)c(CN2CCC(CNC(=O)Nc3ccc(Cl)cc3)CC2)c1 | -12.6% | i | -6.3% | ? | -22.7 | -5.7%[46.1 µM]
Cc1cccc(N2CCN(C(=O)CCC(=O)N3Cc4ccccc4Oc4ncccc43)CC2)c1C | -21.9% | ? | ? | ? | -93.7* | ?
Cc1ccc(-n2c(C)cc(C(=O)CSc3n[nH]c(N)n3)c2C)cc1 | . | . | ? | -6.7% | -70.1* | ?
O=C(CN1CCCC1)Nc1nc(-c2ccc(Cl)cc2)cs1 | -9.2% | -18.3% | . | . | . | .
COc1ccc(CCN2CCC(Nc3nc4ccccc4n3Cc3ccc(F)cc3)CC2)cc1 | 10µM* | 11.2µM* | 15.8µM* | 4.11µM* | . | ?
COc1cc2c(cc1OC)C(C)N(C(=O)c1cc3c(s1)-c1c(C)cccc1OC3)CC2 (stereo not drawn) | . | . | ? | -3.0% | ? | -20.4%
CC(=O)c1cccc(Nc2cc(C)nc3c(C)cccc23)c1 | -21.7%[7.34 µM] | -13.5%[7.34 µM] | -16.7% | ? | 12.2 | 2.8%
O=C1NC(=O)/C(=C/c2cccc(O)c2)N1 | -1.5% | i | 3.0% | . | -7.9 | .
COc1ccc(N/C(C)=C2/C(=O)C(=O)N(CCO)C2c2ccc(Br)cc2)cc1 (stereo not drawn) | . | . | -26.3% | -0.2% | -95.5* | -7.3%
COc1cc(CNCCCN2CCOCC2)c(Br)cc1OCC(=O)Nc1ccccc1C | -22.4% | i | 1.58µM* | ? | -8.8 | -22.0%[46.1 µM]
Cc1ccc(OCc2ccc(-c3ccccc3)cc2)c([N+](=O)[O-])n1 | -13.5% | -18.7% | ? | -1.0%[46.1 µM] | -82.9* | -20.8%
CC1CCN(C(=O)c2ccc(NC(=O)c3nsc4ccccc34)cc2)CC1 | -4.0%[7.34 µM] | -20.7%[7.34 µM] | . | . | 42.4 | 11.8%[46.1 µM]
Cn1c(=O)c2c(nc(NCCCO)n2Cc2cccc(Br)c2)n(C)c1=O | . | . | -20.2% | -15.3% | 9.1 | -14.5%
O=C(O)CCN1C(=O)/C(=C/c2cn(-c3ccccc3)nc2-c2cccs2)SC1=S | -0.2% | -1.6% | 3.3% | ? | -61.2* | -4.0%[46.1 µM]
SMILES | VACV Venus inh | VACV mCherry inh | HCV inhibitor | Marburg entry inh | HCMV inh | LASV entry inh
COC(=O)/C=C/c1cc(F)ccc1S(=O)(=O)Nc1ccccc1 | -21.1% | -4.4% | . | . | . | .
CC(NC(=O)CSc1nc2ccccc2n1C)c1ccccc1 (stereo not drawn) | -1.3% | -5.2% | -14.9% | ? | -2.3 | -18.9%[46.1 µM]
Nc1ccc(-n2nnnc2CN2CCOCC2)cc1 | 5.2% | -12.1% | 31.4% | ? | 4.9 | 11.7%
COc1cc(S(=O)(=O)N2CCC(O)(c3cccc(C(F)(F)F)c3)CC2)ccc1-n1cnnn1 | -26.6% | -9.1% | 1.58µM*! | 1.5% | -27.4 | 0.0%
COC(CNC(=O)C1CCN(C(=O)c2cc3oc(C)cc3n2Cc2c(F)cccc2Cl)CC1)OC | -4.4% | -13.9% | -1.6% | ? | -67.2* | ?
CC12CC(NC(=O)N1c1cccc(C(=O)NCc3ccc4c(c3)OCO4)c1)c1cc(Cl)ccc1O2 (stereo not drawn) | ? | ? | 25.1µM* | ? | -4.2 | ?
Cc1ccc(CNC(=O)c2c(Nc3ccccc3C)sc(C(=O)c3ccc(F)cc3)c2N)cc1 | ? | 11.2µM* | . | . | -75.5* | ?
Cc1sc2ncnc(N3CCC(C(=O)N(C)CC(=O)Nc4ccccc4Cl)CC3)c2c1C | -27.8% | -24.0% | . | ? | -78.8* | 10µM*
COC(=O)c1cc2c(ccn2-c2ccc(F)cc2)n1Cc1cccc(OC)c1 | -7.7% | i | ? | 13.1% | 0.6 | -28.2%
CC(=O)COC(=O)c1ccc2noc(-c3ccccc3)c2c1 | -17.5% | i | -17.8% | ? | -67.9* | -1.5%
Cc1cc(C=O)c(C)n1-c1ccc(N2CCCCC2)c([N+](=O)[O-])c1 | -14.0% | . | ? | ? | -24.6 | ?
COc1c(F)c(F)cc2c(=O)c(C(=O)O)cn(C3CC3)c12 | -10.9% | -5.8% | 15.6% | ? | -61.1* | 16.7%
COc1cc2c(cc1OC)C(C)N(C(=O)C1COc3ccccc3O1)CC2 (stereo not drawn) | -15.0% | . | ? | ? | -65.1* | ?
COc1ccc(Cl)cc1Nc1nc(-c2cccnc2)cs1 | -8.5% | ? | 12.6µM* | ? | -37.6 | 1.4%[46.1 µM]
CCOc1ccc(NC(=O)c2oc3ccccc3c2NC(=O)c2cc3ccccc3o2)cc1 | -2.1% | 5.8% | . | ? | 21.7 | 17.7%[46.1 µM]
Cc1cccc(N2C(=O)CCSC23C(=O)N(Cc2ccc(F)cc2)c2ccccc23)c1 (stereo not drawn) | -29.6% | ? | . | . | 0.0 | ?
